Reference: PubChem BioAssay AID2315 (National Center for Advancing Translational Sciences (NCATS), 2010)
Hit rate of the full screen: of about 290,000 compounds, about 27,000 (9.3%) were called active. The full list was thinned out, with actives kept by preference. A number with no mark means an inactive call. No stated cut-off is given here; in the data, active means inhibition mostly above about 28% (no sharp cut-off); inactive means mostly below about 43%.

Assay: A qHTS for Small Molecule Inhibitors of Shiga Toxin; further: 0% is about no effect
Conditions: Vero cells, Shiga toxin protein synthesis inhibition reporter; at 38.7 µM, active compounds read high

| Structure (SMILES) | inhibition |
| --- | --- |
| Cc1cccc(NC(=S)NC(=O)c2ccc(Br)o2)c1 | 105% (active) |
| CC(=O)c1sc(NC(=O)CCCOc2ccccc2C)nc1C | -15.8% |
| COc1ccc(OCC(O)CN(C)C(=O)C(C)Oc2ccccc2)cc1 (centres undefined) | -1.44% |
| CC(C)CNC(=S)NC(=O)c1ccc(Cl)cc1 | 90.8% (active) |
| COc1cccc(C2CC(c3ccccc3)=NN2S(=O)(=O)c2ccccc2)c1OC (centres undefined) | -3.39% |
| CCOc1ccc2nc(N(CCN(C)C)C(=O)c3ccc4ccccc4c3)sc2c1 | 25.9% |
| Cc1ccc(Nc2nc(N)nc(CSc3nnc(C)s3)n2)cc1 | 97.7% (active) |
| CCC(=O)Nc1ccc(Nc2nc(Cl)nc(Nc3ccc(NC(=O)CC)cc3)n2)cc1 | 4.44% |
| COc1ccc(NC(=O)Nc2cccc3cccnc23)cc1 | 79.2% (active) |
| c1ccc(Nc2nc(N3CCOCC3)c3ccccc3n2)cc1 | -9.05% |
| Cn1cccc1/C=N/NC(=O)CNc1cccc2ccccc12 | 6.61% |
| CCN(Cc1ccccc1)C(=O)CCS(=O)(=O)c1ccc2c(c1)oc(=O)n2C | 0.994% |
| CCCSc1nc2sc3c(c2c(=O)n1-c1ccc(OC)cc1)CCN(C)C3 | -19% |
| COc1ccc(C(=O)CN(C(=O)c2ccc(Cl)cc2)N2C(=O)c3ccccc3C2=O)cc1 | -9% |
| Cc1nc2ccc(C(=O)N(C)CC3CCCN(CCc4ccc(Cl)cc4)C3)cc2[nH]1 (centres undefined) | -8.28% |
| Cc1ccc(Cn2c(=N)c(S(=O)(=O)c3ccc(C)cc3)cc3c(=O)n4ccccc4nc32)cc1 | -2.01% |
| OCCn1c(-c2ccccc2)csc1=Nc1ccccc1 | 29.8% (active) |
| Cc1nc(C(=O)NCc2ccccc2)sc1C1(C)CC(c2cccnc2)=NO1 (centres undefined) | -4.88% |
| COc1cccc(OC)c1C(=O)Nc1ccc2c(c1)n(C)c(=O)n2C | -1.01% |
| Cc1ccc(Cn2ccc(NC(=O)c3cc(C(C)C)on3)n2)cc1 | 84.3% (active) |
| Cc1ccc(CC2(O)CCN(CCOc3ccc(O)cc3)CC2)cc1 | -5.63% |
| O=C(CCS(=O)(=O)Cc1ccccc1)Nc1ccc2c(c1)OCCO2 | -14.4% |
| CN(C)c1ccc(C(CNC(=O)c2ccc(F)cc2)c2c[nH]c3ccccc23)cc1 (centres undefined) | 5.91% |
| O=C(NCC(=O)N1CCC2(CC1)NCCc1[nH]cnc12)c1ccc(Br)cc1 | -10% |
| NC(=O)C1CCN(C(=O)/C(=C/c2ccco2)NC(=O)c2ccccc2)CC1 | -19% |
| CCc1ccc2nc(N(CCCN(C)C)C(=O)c3ccc4c(c3)OCCO4)sc2c1 | -6.1% |
| Cc1cc(C)n2nc(CNS(=O)(=O)c3c(F)c(F)c(F)c(F)c3F)nc2n1 | 9.24% |
| Cc1c(CCC(=O)O)c(=O)oc2c(C)c(OCc3ccccc3Cl)ccc12 | -3.03% |
| Nc1nc(SC23CC4CC(CC(C4)C2)C3)ns1 | 1.53% |
